Assay results published in PubChem BioAssay (EPA / NIEHS).
Results filed as inconclusive are left out. Calls of active or inactive are those of the source. The calls were made as follows, unless noted: active = hit-call score of the fitted dose curve at least 0.9, where 1 is the maximum; inconclusive = response in the unintended direction; inactive = score below 0.9.

Assays:
[1] = biological target: Nuclear receptor subfamily 1 group I member 3 (Homo sapiens) (UniProt Q14994); assay: ATG_CAR_TRANS: Attagene TRANS-FACTORIAL HepG2 Assay for human Constitutive Androstane Receptor (CAR) (AID 2282969); conditions: HepG2 Attagene TRANS-FACTORIAL CAR reporter;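 also: activators raise reporter mRNA above DMSO so AC50 marks induction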
Sequence of Nuclear receptor subfamily 1 group I member 3 (Homo sapiens) (Q14994 whole entry, looked up, the tested form may be a part): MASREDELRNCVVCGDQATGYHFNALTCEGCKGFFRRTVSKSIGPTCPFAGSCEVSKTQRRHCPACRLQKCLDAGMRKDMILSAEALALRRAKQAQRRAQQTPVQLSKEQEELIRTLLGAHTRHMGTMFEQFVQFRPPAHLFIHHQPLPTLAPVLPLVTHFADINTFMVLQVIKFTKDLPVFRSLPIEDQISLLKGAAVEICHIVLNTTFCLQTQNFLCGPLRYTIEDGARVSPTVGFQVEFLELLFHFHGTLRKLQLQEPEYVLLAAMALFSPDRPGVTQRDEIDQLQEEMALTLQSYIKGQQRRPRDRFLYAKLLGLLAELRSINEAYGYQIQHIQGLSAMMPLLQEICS
Procedure, shortened: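 Readout is reporter mRNA induction, quantified by fluorescent primer extension and capillary electrophoresis after RT-PCR. Cells were HepG2 transiently carrying chimeric NR-Gal4 constructs with GAL4-UAS reporters, treated for 24 h; activity scored upward from DMSO.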

[2] = biological target: Estrogen receptor (Homo sapiens) (UniProt P03372); assay: ATG_ERa_TRANS: Attagene TRANS-FACTORIAL HepG2 Assay for human Estrogen Receptor alpha (ERa) (AID 2282970); conditions: HepG2 Attagene TRANS ERa GAL4 reporter, mRNA
Sequence of Estrogen receptor (Homo sapiens) (P03372 whole entry, looked up, the tested form may be a part): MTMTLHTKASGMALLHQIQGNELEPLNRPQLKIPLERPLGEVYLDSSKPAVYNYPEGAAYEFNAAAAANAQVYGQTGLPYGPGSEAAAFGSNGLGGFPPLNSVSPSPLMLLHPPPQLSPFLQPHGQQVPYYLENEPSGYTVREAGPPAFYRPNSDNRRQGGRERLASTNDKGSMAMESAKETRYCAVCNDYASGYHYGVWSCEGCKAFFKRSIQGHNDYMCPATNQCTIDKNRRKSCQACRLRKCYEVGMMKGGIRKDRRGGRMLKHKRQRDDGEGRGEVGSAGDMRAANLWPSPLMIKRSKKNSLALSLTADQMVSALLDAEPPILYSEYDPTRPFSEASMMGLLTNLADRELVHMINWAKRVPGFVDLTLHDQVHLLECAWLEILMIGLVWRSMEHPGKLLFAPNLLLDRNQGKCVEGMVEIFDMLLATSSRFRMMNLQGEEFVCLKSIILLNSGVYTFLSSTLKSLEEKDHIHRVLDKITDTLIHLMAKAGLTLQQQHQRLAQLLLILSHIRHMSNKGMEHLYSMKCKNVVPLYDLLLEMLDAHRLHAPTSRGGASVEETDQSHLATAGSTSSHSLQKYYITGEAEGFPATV
Procedure, shortened: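 HepG2 cells transiently transfected with multiplexed GAL4-UAS reporter units; ERa activity read via exogenous chimeric NR-Gal4 protein. After 24 hour compound exposure, reporter mRNA measured by RT-PCR with 6-FAM labelling and capillary electrophoresis; gain-of-signal fitted relative to DMSO.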

[3] = biological target: X-box-binding protein 1 (Homo sapiens) (UniProt P17861); assay: ATG_Xbp1_CIS: Attagene CIS-FACTORIAL HepG2 Assay for human X-box Binding Protein 1 (XBP1) (AID 2282972; active = hit-call score of the fitted dose curve at least 0.9, where 1 is the maximum; inactive = score below 0.9); conditions: HepG2 XBP1 cis-element reporter, Attagene multiplex; actives raise or lower the signal
Sequence of X-box-binding protein 1 (Homo sapiens) (P17861 whole entry, looked up): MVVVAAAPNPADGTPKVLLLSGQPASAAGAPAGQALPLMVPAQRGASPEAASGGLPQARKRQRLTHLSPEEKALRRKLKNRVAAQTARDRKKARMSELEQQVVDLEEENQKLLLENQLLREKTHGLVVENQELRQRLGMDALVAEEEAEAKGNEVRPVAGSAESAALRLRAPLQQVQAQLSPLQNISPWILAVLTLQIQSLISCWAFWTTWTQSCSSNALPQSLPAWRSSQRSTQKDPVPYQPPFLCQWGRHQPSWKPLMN
Procedure, shortened: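 HepG2 cells transiently transfected with multiple cis-element reporter units report endogenous TF activity; 24 h exposure, then reporter mRNA measured by RT-PCR, 6-FAM labelling, HpaI digestion and capillary electrophoresis. Bidirectional fitting versus DMSO.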

[4] = ATG_M_19_TRANS: Attagene TRANS-FACTORIAL HepG2 Assay for M19 Transcription Factor (Internal Marker) (AID 2282974); conditions: HepG2 Attagene TRANS-FACTORIAL M19 internal marker reporter
Procedure, shortened: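 Fluorescence of 6-FAM-labelled reporter cDNA fragments, separated by capillary electrophoresis, served as the readout. These derived from HepG2 cells carrying transfected GAL4-UAS reporter units after 24 h dosing, with DMSO as negative control.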

[5] = biological target: Bile acid receptor (Homo sapiens) (UniProt Q96RI1); assay: ATG_FXR_TRANS: Attagene TRANS-FACTORIAL HepG2 Assay for Farnesoid X Receptor (FXR) (AID 2282979); conditions: HepG2 Attagene TRANS FXR-GAL4 reporter transcription;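 also: hits raise reporter mRNA above DMSO so AC50 marks FXR activation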
Procedure, shortened: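 HepG2 cells transiently transfected with reporter constructs in which a chimeric FXR-GAL4 protein drives a GAL4-UAS reporter; 24 h compound exposure. Reporter mRNA measured by RT-PCR, FAM labelling, HpaI digestion and capillary electrophoresis; gain-of-signal versus DMSO.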

[6] = ATG_M_06_TRANS: Attagene TRANS-FACTORIAL HepG2 Assay for M06 Transcription Factor (Internal Marker) (AID 2282983); conditions: HepG2 Attagene TRANS M06 internal marker reporter
Procedure, shortened: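 HepG2 cells transiently transfected with multiplexed GAL4-UAS reporter transcription units; after 24 h compound exposure, reporter mRNA measured by RT-PCR, FAM-labelled primer extension, HpaI digestion and capillary electrophoresis. Gain-of-signal fitted versus DMSO baseline; background control readout.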

[7] = ATG_M_32_TRANS: Attagene TRANS-FACTORIAL HepG2 Assay for M32 Transcription Factor (Internal Marker) (AID 2282984); conditions: HepG2 Attagene TRANS M32 internal marker reporter
Procedure, shortened: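 Measures reporter mRNA induction in human HepG2 liver cells after 24 h chemical treatment. Transcripts from transiently transfected GAL4-UAS reporter units are amplified, fluorescently labelled and sized by capillary electrophoresis; gain of signal relative to DMSO.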

[8] = biological target: Nuclear receptor subfamily 4 group A member 2 (Homo sapiens) (UniProt P43354); assay: ATG_NURR1_TRANS: Attagene TRANS-FACTORIAL HepG2 Assay for human Nuclear Receptor Related Protein 1 (NURR1) (AID 2282985); conditions: HepG2 Attagene TRANS reporter, mRNA readout
Sequence of Nuclear receptor subfamily 4 group A member 2 (Homo sapiens) (P43354 whole entry, looked up, the tested form may be a part): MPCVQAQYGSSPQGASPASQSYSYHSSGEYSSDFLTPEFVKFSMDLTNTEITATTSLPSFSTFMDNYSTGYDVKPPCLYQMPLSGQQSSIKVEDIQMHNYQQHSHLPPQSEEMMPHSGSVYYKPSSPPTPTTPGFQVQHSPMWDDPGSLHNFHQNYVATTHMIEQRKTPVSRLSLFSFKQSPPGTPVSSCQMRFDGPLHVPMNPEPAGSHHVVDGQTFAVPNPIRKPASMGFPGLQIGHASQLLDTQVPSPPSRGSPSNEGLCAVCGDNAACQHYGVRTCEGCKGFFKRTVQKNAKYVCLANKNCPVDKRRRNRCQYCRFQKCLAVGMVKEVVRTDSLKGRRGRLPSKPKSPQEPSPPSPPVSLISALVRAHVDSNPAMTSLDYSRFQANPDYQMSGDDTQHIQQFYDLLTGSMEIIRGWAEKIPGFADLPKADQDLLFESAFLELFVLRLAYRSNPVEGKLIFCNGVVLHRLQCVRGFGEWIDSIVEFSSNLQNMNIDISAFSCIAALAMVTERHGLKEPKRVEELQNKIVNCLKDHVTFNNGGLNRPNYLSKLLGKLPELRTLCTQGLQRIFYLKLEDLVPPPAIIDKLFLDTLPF
Procedure, shortened: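 Transient transfection of HepG2, human liver cells, with multiple GAL4-UAS reporter transcription units. Cells dosed 24 h, RNA isolated, reverse-transcribed, PCR-amplified, FAM-labelled, HpaI-digested, sized by capillary electrophoresis. DMSO served as negative control.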

[9] = biological target: Transcriptional activator Myb (Homo sapiens) (UniProt P10242); assay: ATG_Myb_CIS: Attagene CIS-FACTORIAL HepG2 Assay for human Myeloblastosis (Myb) Proto-Oncogene Transcription Factor (AID 2282986; active = hit-call score of the fitted dose curve at least 0.9, where 1 is the maximum; inactive = score below 0.9); conditions: HepG2 Attagene CIS-FACTORIAL Myb reporter transcription; actives raise or lower the signal
Sequence of Transcriptional activator Myb (Homo sapiens) (P10242 whole entry, looked up): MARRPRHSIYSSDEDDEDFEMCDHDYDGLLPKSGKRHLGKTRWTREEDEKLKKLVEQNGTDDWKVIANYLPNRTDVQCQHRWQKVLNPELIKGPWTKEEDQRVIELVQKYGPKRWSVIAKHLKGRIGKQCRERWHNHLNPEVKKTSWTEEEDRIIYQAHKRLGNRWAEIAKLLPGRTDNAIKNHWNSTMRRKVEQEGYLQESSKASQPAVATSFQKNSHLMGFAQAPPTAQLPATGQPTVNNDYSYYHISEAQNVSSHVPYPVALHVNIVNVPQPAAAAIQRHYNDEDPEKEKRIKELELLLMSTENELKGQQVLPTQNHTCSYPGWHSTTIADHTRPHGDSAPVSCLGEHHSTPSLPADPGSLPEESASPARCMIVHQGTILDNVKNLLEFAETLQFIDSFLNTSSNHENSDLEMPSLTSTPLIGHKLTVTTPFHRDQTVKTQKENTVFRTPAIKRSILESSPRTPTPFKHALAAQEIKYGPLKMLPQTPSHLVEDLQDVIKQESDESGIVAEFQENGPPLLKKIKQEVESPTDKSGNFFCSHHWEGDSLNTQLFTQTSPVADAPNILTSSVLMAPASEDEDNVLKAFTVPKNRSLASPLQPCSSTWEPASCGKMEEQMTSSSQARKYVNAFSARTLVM
Procedure, shortened: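 Reporter transcript levels, quantified by fluorescent RT-PCR and capillary electrophoresis, serve as the read-out. Transfected HepG2 cells carrying cis-promoter reporter units are dosed for 24 hours, and curves are fitted bidirectionally against DMSO controls.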

[10] = biological target: Nuclear respiratory factor 1 (Homo sapiens) (UniProt Q16656); assay: ATG_NRF1_CIS: Attagene CIS-FACTORIAL HepG2 Assay for human Nuclear Respiratory Factor 1 (NRF1) Orphan Gene (AID 2282987; active = hit-call score of the fitted dose curve at least 0.9, where 1 is the maximum; inactive = score below 0.9); conditions: HepG2 NRF1 cis-element reporter, Attagene multiplex; actives raise or lower the signal
Sequence of Nuclear respiratory factor 1 (Homo sapiens) (Q16656 whole entry, looked up): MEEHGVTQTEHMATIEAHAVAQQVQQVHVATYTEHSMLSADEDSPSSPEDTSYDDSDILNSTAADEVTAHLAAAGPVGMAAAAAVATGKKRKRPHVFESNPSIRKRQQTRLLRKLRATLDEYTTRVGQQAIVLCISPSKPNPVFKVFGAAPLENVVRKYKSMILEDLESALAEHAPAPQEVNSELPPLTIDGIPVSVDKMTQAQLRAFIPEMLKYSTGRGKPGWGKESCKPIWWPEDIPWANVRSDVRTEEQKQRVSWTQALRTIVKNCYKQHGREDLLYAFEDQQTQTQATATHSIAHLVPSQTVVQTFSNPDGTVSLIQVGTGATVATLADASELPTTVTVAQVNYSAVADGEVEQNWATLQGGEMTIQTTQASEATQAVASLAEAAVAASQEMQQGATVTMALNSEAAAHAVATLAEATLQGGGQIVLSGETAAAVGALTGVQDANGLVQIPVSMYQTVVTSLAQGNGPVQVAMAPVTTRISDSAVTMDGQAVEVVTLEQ
Procedure, shortened: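 Multiplexed cis-reporter assay, HepG2 cells, 24 h treatment. Total RNA → oligo(dT) RT → PCR with reporter-specific primers → 6-FAM primer extension → HpaI cut → CE. Bidirectional fit vs DMSO.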

[11] = ATG_NFI_CIS: Attagene CIS-FACTORIAL HepG2 Assay for human Nuclear Factor I (NFI) (AID 2282989; active = hit-call score of the fitted dose curve at least 0.9, where 1 is the maximum; inactive = score below 0.9); conditions: HepG2 cis-regulatory reporter, NFI response element transcription; actives raise or lower the signal
Procedure, shortened: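 Reporter transcripts were measured by RT-PCR with fluorescent primer extension and capillary electrophoresis 24 h post-treatment. HepG2 cells carried transiently transfected cis-regulated reporter constructs reporting endogenous factor activity; gain or loss fitted against DMSO baseline.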

[12] = biological target: Myc proto-oncogene protein (Homo sapiens) (UniProt P01106); assay: ATG_Myc_CIS: Attagene CIS-FACTORIAL HepG2 Assay for human Myelocytomatosis (Myc) Proto-Oncogene Transcription Factor (AID 2282990; active = hit-call score of the fitted dose curve at least 0.9, where 1 is the maximum; inactive = score below 0.9); conditions: HepG2, Attagene cis-reporter transcription factor activity; actives raise or lower the signal
Sequence of Myc proto-oncogene protein (Homo sapiens) (P01106 whole entry, looked up): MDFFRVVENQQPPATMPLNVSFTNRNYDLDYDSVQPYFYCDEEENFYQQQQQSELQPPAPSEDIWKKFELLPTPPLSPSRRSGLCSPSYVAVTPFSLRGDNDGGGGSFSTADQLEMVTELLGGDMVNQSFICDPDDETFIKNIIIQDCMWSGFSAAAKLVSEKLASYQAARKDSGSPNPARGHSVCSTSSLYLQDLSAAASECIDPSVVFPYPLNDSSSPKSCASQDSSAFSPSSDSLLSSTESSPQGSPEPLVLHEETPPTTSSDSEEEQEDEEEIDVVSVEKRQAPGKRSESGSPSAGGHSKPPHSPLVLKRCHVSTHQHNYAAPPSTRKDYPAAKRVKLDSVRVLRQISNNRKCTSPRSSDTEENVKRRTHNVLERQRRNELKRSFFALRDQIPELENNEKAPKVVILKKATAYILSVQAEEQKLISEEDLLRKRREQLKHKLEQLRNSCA
Procedure, shortened: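 HepG2, transient MRTU transfection (cis promoters, endogenous TFs); 24 h dosing; TriZol RNA → oligo(dT) RT → PCR → 6-FAM primer extension → HpaI cut → CE. Bidirectional fit vs DMSO.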

[13] = biological target: Androgen receptor (Homo sapiens) (UniProt P10275); assay: ATG_AR_TRANS: Attagene TRANS-FACTORIAL HepG2 Assay for human Androgen Receptor (AR) (AID 2282973); conditions: HepG2 Attagene TRANS-FACTORIAL AR reporter transcription
Procedure, shortened: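 HepG2 cells transiently transfected with multiplexed GAL4-UAS reporter units and chimeric NR-Gal4 fusion; 24 h compound exposure. Reporter mRNA measured by RT-PCR, 6-FAM labelling, HpaI digestion and capillary electrophoresis; gain-of-signal fitted relative to DMSO baseline.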

[14] = ATG_GAL4_TRANS: Attagene TRANS-FACTORIAL HepG2 Assay for GAL4 (Internal Marker) (AID 2282976); conditions: HepG2 Attagene TRANS GAL4 internal marker reporter
Procedure, shortened: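 HepG2 cells transiently transfected with multiplexed GAL4-UAS reporter constructs were dosed for 24 h. Reporter mRNA was measured by RT-PCR, 6-FAM primer extension, HpaI digestion and capillary electrophoresis, and gain of signal was fitted relative to DMSO.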

[15] = biological target: Estrogen-related receptor gamma (Homo sapiens) (UniProt P62508); assay: ATG_ERRg_TRANS: Attagene TRANS-FACTORIAL HepG2 Assay for human Estrogen-Related Receptor gamma (ERRg) (AID 2282977); conditions: HepG2 Attagene TRANS reporter, ERRg transactivation;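 also: hits increase reporter signal over DMSO so potencies reflect activators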
Sequence of Estrogen-related receptor gamma (Homo sapiens) (P62508 whole entry, looked up, the tested form may be a part): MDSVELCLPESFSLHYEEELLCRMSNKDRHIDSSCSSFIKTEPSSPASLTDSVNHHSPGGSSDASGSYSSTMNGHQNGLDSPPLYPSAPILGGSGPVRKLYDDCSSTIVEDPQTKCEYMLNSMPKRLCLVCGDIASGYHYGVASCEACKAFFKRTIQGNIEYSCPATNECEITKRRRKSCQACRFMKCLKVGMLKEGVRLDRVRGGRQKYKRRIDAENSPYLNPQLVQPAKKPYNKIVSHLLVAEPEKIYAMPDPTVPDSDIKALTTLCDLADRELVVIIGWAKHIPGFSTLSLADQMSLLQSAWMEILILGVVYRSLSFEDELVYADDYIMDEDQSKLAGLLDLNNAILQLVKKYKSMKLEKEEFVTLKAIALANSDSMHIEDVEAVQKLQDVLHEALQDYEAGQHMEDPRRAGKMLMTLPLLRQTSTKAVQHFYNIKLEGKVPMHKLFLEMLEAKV
Procedure, shortened: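 HepG2 cells transiently transfected with multiplexed GAL4-UAS reporter units driven by chimeric NR-Gal4 proteins; 24 h exposure. Reporter mRNA quantified by RT-PCR, fluorescent labelling, HpaI digestion and capillary electrophoresis; gain of signal vs DMSO.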

[16] = biological target: Glucocorticoid receptor (Homo sapiens) (UniProt P04150); assay: ATG_GR_TRANS: Attagene TRANS-FACTORIAL HepG2 Assay for human Glucocorticoid Receptor (GR) (AID 2282978); conditions: HepG2 Attagene TRANS GR reporter, mRNA transcription;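 also: activators score as hits since higher reporter transcript over DMSO is fitted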
Procedure, shortened: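 Fluorescent capillary-electrophoresis quantitation of reporter mRNA is the readout, taken 24 h after dosing human HepG2 cells carrying transiently transfected GAL4-UAS reporter units activated by chimeric NR-GAL4 fusions; activity scored as induction over DMSO.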

[17] = biological target: Oxysterols receptor LXR-beta (Homo sapiens) (UniProt P55055); assay: ATG_LXRb_TRANS: Attagene TRANS-FACTORIAL HepG2 Assay for human Liver X Receptor beta (LXRb) (AID 2282981); conditions: HepG2 Attagene TRANS GAL4-LXRb reporter, mRNA
Procedure, shortened: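 Transient transfection HepG2 (multiplexed RTUs, GAL4-UAS); NR-Gal4 chimera; 24 h exposure; RNA → RT-PCR → 6-FAM primer extension → HpaI → CE; increase vs DMSO.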

[18] = biological target: Steroid hormone receptor ERR1 (Homo sapiens) (UniProt P11474); assay: ATG_ERRa_TRANS: Attagene TRANS-FACTORIAL HepG2 Assay for human Estrogen-Related Receptor alpha (ERRa) (AID 2282971); conditions: HepG2 Attagene TRANS reporter, ERRa transactivation
Sequence of Steroid hormone receptor ERR1 (Homo sapiens) (P11474 whole entry, looked up, the tested form may be a part): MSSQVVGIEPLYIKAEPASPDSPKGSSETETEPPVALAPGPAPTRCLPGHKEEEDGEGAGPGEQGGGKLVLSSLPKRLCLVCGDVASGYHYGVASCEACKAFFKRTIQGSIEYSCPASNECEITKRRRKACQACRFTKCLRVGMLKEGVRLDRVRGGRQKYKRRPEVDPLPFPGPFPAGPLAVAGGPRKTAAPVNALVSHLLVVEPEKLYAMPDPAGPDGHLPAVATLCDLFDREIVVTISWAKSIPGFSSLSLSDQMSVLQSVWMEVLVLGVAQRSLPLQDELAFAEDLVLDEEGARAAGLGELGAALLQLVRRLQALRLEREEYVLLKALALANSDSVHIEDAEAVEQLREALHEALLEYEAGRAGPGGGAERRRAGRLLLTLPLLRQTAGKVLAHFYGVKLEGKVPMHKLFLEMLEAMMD
Procedure, shortened: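 HepG2 cells transiently transfected with multiplexed GAL4-UAS reporter units reading chimeric ERRa-Gal4 activity; 24 h compound exposure. Reporter mRNA measured by RT-PCR, 6-FAM labelling, HpaI digest and capillary electrophoresis; gain of signal fitted versus DMSO baseline.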

[19] = biological target: Hepatocyte nuclear factor 4-alpha (Homo sapiens) (UniProt P41235); assay: ATG_HNF4a_TRANS: Attagene TRANS-FACTORIAL HepG2 Assay for human Hepatocyte Nuclear Factor 4 alpha (HNF4a) (AID 2282982); conditions: HepG2 HNF4a transactivation reporter, mRNA readout
Sequence of Hepatocyte nuclear factor 4-alpha (Homo sapiens) (P41235 whole entry, looked up, the tested form may be a part): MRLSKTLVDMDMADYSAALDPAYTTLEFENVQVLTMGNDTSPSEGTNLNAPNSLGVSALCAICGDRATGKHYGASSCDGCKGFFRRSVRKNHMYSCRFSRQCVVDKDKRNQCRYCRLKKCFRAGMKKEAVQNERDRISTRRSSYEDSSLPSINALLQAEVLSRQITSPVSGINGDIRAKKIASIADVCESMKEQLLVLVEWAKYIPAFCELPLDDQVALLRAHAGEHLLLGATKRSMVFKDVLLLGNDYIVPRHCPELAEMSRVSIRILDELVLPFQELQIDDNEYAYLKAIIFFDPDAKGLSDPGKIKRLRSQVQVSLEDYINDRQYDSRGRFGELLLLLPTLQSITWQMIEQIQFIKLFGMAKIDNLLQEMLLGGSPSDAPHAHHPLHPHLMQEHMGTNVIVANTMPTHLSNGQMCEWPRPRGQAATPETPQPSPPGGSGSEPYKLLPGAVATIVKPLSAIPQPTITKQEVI
Procedure, shortened: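 Readout is fluorescent reporter-transcript fragments resolved by capillary electrophoresis after RT-PCR from HepG2 cells dosed for 24 h. Cells carried transfected GAL4-UAS reporter constructs measuring exogenous NR-GAL4 chimera activity; DMSO served as baseline.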

[20] = biological target: Oxysterols receptor LXR-alpha (Homo sapiens) (UniProt Q13133); assay: ATG_LXRa_TRANS: Attagene TRANS-FACTORIAL HepG2 Assay for human Liver X Receptor alpha (LXRa) (AID 2282980); conditions: HepG2 Attagene TRANS reporter, LXRa transactivation
Procedure, shortened: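 HepG2 cells were transiently transfected with multiplexed reporter units driven by chimeric LXRa–GAL4 fusion proteins, then dosed for 24 h. Reporter mRNA was quantified by RT-PCR, fluorescent labelling and capillary electrophoresis; gain of signal fitted against DMSO baseline.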

Measured: outcome

CN(N=O)c1ccc([N+](=O)[O-])cc1
not listed: [13] | [14] | [15] | [16] | [17] | [18] | [19] | [20]
inactive: all other assays above

CC1(C)COP(Oc2ccccc2)OC1
not listed: [2] | [4] | [18] | [19] | [20]
inactive: all other assays above

CC(C)[C@H](C(=O)OC(C#N)c1cccc(Oc2ccccc2)c1)c1ccc(OC(F)F)cc1 (stereo partly specified)
not listed: [2] | [4] | [5] | [13] | [16] | [17] | [20]
inactive: all other assays above

COCC(=O)N(c1c(C)cccc1C)[C@H](C)C(=O)OC
not listed: [2] | [5] | [6] | [13] | [14] | [16] | [17] | [19]
inactive: all other assays above

CC(C)CP(=S)(S)CC(C)C
inactive: [1] | [2] | [3] | [14] | [19] | [7] | [9] | [11] | [12]
